The results in this text go back to PubChem BioAssay (NCI).

“And” between values parts separate entries of the source, which are not always exact repeats. Equal entries are not always repeated. The panel holds about 83,000 compounds, 20% with a hit somewhere; the sample as a whole holds those more often.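 Cells were grown in 96-well plates and exposed to the test compound at a single concentration for 48 hours; results are reported as percent growth, with values below 10 considered active.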 The source made the active and inactive calls.

Assay in all cases: NCI-60 one-dose screen, 48 h (100 = growth as untreated, 0 = no growth, -100 = all killed)
Common to all, as to settings: 10 µM unless noted

Assay [1] has as its system NCI-H23 lung.
The test system of assay [2] is NCI-H226 lung.
For assay [3], the system named is NCI-H322M lung.
Assay [4] concerns HOP-62 NSCLC.
In assay [5] the test system is NCI-H460 lung.
The test system of assay [6] is HOP-92 NSCLC.
Assay [7] has as its system NCI-H522 lung.
In assay [8] the test system is 786-0 renal.
Assay [9] deals with COLO 205 colon.
Assay [10] relates to DU-145 prostate.
Assay [11] deals with K-562 leukemia.
The subject of assay [12] is MALME-3M melanoma.
Assay [13] deals with MDA-MB-231 breast.
Assay [14] concerns RXF 393 renal.
In assay [15] the test system is SF-268 CNS.
Assay [16] has as its system SF-295 CNS.
The subject of assay [17] is SF-539 CNS.
For assay [18], the system named is UACC-257 melanoma.
The test system of assay [19] is M14 melanoma.
The subject of assay [20] is A549/ATCC NSCLC.

Take `COCCNC(C)=O`: the growth was 107% (inactive) in assay [1]; 90.3% (inactive) in assay [2]; 108% (inactive) in assay [3]; 98.4% (inactive) in assay [4]; 102% (inactive) in assay [5]; 102% (inactive) in [6]. Further, the growth is 96.6% (inactive) in assay [7]; 97.5% (inactive) in assay [8]; 108% (inactive) in [9]; 112% (inactive) in [10]; 105% (inactive) in [11]; 114% (inactive) in [12]. Besides, the growth in assay [13] was 99.2% (inactive); in assay [14], 104% (inactive); in [15], 101% (inactive); in assay [16], 96.3% (inactive); in assay [17], 99.5% (inactive); in assay [18], 112% (inactive). Further, in [19], the growth was 109% (inactive).

For the molecule `CC1NC(C)c2ccc3ccccc3c2O1` (centres undefined), the growth in assay [1] is 102% (inactive); in assay [2], 102% (inactive); in assay [3] it was 106% (inactive); in [4], 108% (inactive); in assay [5], 108% (inactive); in [6] it was 101% (inactive). For the same molecule, the growth is 106% (inactive) in assay [20]; 104% (inactive) in assay [8]; 121% (inactive) in [9]; 104% (inactive) in assay [10]; 104% (inactive) in assay [11]; 119% (inactive) in assay [12]. In addition, the growth in assay [13] was 110% (inactive); in assay [14], 120% (inactive); in [15], 101% (inactive); in assay [16] it was 116% (inactive); in assay [17], 102% (inactive); in assay [18], 99.4% (inactive). In addition, in [19], the growth is 92.5% (inactive).

Take `CCCCCCCCCCCCCCCCC(=O)O`: the growth in assay [1] is 97.6% (inactive); in assay [2] it was 101% (inactive); in assay [3], 98% (inactive); in [4], 104% (inactive); in assay [5] it was 108% (inactive); in assay [6], 110% (inactive). Further, the growth in assay [20] was 104% (inactive); in [8] it was 97.7% (inactive); in [9], 114% (inactive); in assay [10], 107% (inactive); in assay [11], 89.5% (inactive); in assay [12] it was 98.3% (inactive). The growth in assay [13] is 105% (inactive); in assay [14] it was 99.5% (inactive); in [15], 102% (inactive); in assay [16], 104% (inactive); in [17], 106% (inactive); in assay [18] it was 101% (inactive). For the same molecule, in assay [19], the growth is 104% (inactive).

For the molecule `CN(C=O)c1ccccc1`, the growth in assay [1] is 84.9% (inactive); in assay [2], 75.3% (inactive); in assay [3] it was 98.5% (inactive); in assay [4], 92.3% (inactive); in [5], 102% (inactive); in assay [6], 84.2% (inactive). Moreover, the growth in assay [7] was 92.9% (inactive); in [8] it was 97.1% (inactive); in [9] it was 101% (inactive); in [10], 103% (inactive); in assay [11], 97.7% (inactive); in assay [12], 87.3% (inactive). Also, the growth in assay [13] was 84.6% (inactive); in [14], 105% (inactive); in [15] it was 103% (inactive); in assay [16] it was 92.8% (inactive); in [17], 92.9% (inactive); in assay [18], 103% (inactive). Further, the growth in assay [19] was 95.8% (inactive).

For `Cc1cc(Cl)nc(Nc2ccccc2)n1`, the growth in [1] is 95.9% (inactive); in assay [2], 91.2% (inactive); in [3], 92% (inactive); in assay [4], 62.9% (inactive); in [5], 103% (inactive); in [6] it was 91.2% (inactive). In addition, the growth in assay [20] is 104% (inactive); in [8], 93.8% (inactive); in assay [9] it was 114% (inactive); in [10] it was 107% (inactive); in assay [11] it was 79.9% (inactive); in assay [12], 101% (inactive). In addition, the growth in assay [13] is 105% (inactive); in [14], 96.3% (inactive); in [15], 99.1% (inactive); in assay [16], 91.8% (inactive); in assay [17], 96.6% (inactive); in assay [18], 106% (inactive). Further, the growth in assay [19] is 97.6% (inactive).

For the molecule `CN(C)C(=N)N=C(N)N`, the growth in [1] was 100% (inactive) and 120% (inactive); in assay [2], 110% (inactive) and 133% (inactive); in assay [3], 107% (inactive) and 154% (inactive); in assay [4], 95.5% (inactive) and 99.5% (inactive); in [5], 113% (inactive) and 125% (inactive); in assay [6], 114% (inactive) and 122% (inactive). In addition, the growth is 99.8% (inactive) and 118% (inactive) in [20]; 103% (inactive) and 101% (inactive) in [8]; 135% (inactive) in assay [9]; 120% (inactive) in assay [10]; 130% (inactive) in assay [11]; 116% (inactive) and 269% (inactive) in [12]. Moreover, the growth was 95.8% (inactive) and 114% (inactive) in assay [13]; 101% (inactive) and -7.3% (active) in assay [14]; 99.9% (inactive) and 103% (inactive) in [15]; 113% (inactive) and 178% (inactive) in assay [16]; 98.5% (inactive) and 109% (inactive) in [17]; 108% (inactive) and -0.171% (active) in assay [18]. Further, the growth in assay [19] is 99.2% (inactive) and 101% (inactive).
